Test results published in PubChem BioAssay AID720504 (National Center for Advancing Translational Sciences (NCATS), 2013).
In all, about 360,000 compounds went through this assay and about 10,000 (2.8%) were called active. About 4% were inconclusive and are not listed. The call rests on the fitted dose curve; in most records, active means well fitted inhibition curve with a large enough effect; inconclusive means small, poorly fitted or top-dose-only effect; inactive means flat fitted curve, though single readings scatter. The full list was thinned out, with actives kept by preference.

These molecules were tested against Serine/threonine-protein kinase PLK1 (Homo sapiens) (UniProt P53350) (assay: qHTS for Inhibitors of PLK1-PDB (polo-like kinase 1 - polo-box domain): Primary Screen). Details: Plk1 PBD binding of FITC phosphopeptide, fluorescence polarization.
Serine/threonine-protein kinase PLK1 (Homo sapiens), sequence (P53350 whole entry, looked up, the tested form may be a part): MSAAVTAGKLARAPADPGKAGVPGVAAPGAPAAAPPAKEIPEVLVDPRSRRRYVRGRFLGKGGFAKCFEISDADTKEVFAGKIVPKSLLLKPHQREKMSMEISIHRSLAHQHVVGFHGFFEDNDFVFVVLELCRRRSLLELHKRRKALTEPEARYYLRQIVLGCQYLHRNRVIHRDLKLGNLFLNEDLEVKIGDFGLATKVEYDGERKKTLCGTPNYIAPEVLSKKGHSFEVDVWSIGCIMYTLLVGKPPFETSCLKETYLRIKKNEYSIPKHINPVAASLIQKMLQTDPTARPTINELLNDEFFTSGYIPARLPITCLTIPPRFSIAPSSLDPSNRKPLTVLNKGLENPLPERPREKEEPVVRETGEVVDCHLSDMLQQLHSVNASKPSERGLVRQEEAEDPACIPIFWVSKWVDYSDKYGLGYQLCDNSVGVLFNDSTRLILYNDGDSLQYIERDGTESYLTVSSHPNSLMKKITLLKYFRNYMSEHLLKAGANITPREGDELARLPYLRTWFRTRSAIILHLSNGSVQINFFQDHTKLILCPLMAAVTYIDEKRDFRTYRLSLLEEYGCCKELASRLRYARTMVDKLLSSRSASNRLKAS
Text: The polo-like kinase 1 (Plk1) is a member of a conserved subfamily of serine / threonine protein kinases that plays a pivotal roles in cell proliferation. It has a C-terminal non-catalytic region called the polo-box domain (PBD) that plays a crucial role in the subcellular localization of the Plk1. […] Furthermore, depletion of the overexpressed Plk1 by RNAi efficiently induces apoptotic cell death in cancer and reduces tumor growth in mouse xenograft models. Thus, targeting Plk1 is an appealing strategy for anti-cancer therapy. Therefore, this project aimed to screen the Molecular Libraries Small Molecule Repository (MLSMR) using a novel approach to find inhibitors that target the Plk1 PBD instead of the conventional N-terminal catalytic domain. This project employed a fluorescence polarization (FP) assay using a FITC-conjugated phospho-9-mer (p-9-mer) peptide and purified human Plk1 PBD protein. The identified small molecule inhibitors of Plk1 PBD can then further be developed into useful tools for biomedical and clinical research that complements or replaces current relevant disease therapy. NIH Chemical Genomics Center [NCGC] NIH Molecular Libraries Probe Centers Network [MLPCN] MLPCN Grant: MH100728 Assay Submitter (PI): Kyung Lee, NCI
Four microliter of 25 nM FITC-p-9-mer + 60 nM Plk1 PBD in buffer solution (final concentrations 25 nM and 60 nM respectively) or 4 uL of 25 nM FITC-p-9-mer (final concentration 25 nM) in buffer will be dispensed into a 1,536 Greiner medium-binding black solid plate. Small molecules at final concentrations of 18 nM to 57 uM and positive control phospho-9-mer (sequence: Ac-PPLHSpTAI-NH2) at final concentrations 26 nM to 57 uM and phospho-13-mer (sequence: Ac-[…]pTAI-NH2) at final concentrations of 1 nM to 2.3 uM will be pin-transferred (23 nL) to the plate via a Kalypsys pin-tool robotics equipped with a 1,536-pin array. The reaction plate will be centrifuged for 1 min at 1000 rpm and incubated at room temperature for 10 min. The FITC fluorescence signals will be read using the PerkinElmer ViewLux plate reader at 480 / 20 nm excitation and 540 / 20 nm S and P polarization emission wavelengths. Reagent bottles will be kept submerged into 4 °C recirculating chiller bath and all liquid lines will be covered with aluminum foil to minimize degradation. Library plates will be screened starting from the lowest to the highest concentrations to minimize compound carryover. Vehicle only plates, with DMSO being pin-transferred instead of compound solutions, will be included regularly throughout the screen to record any systematic shifts in assay signal.
Further: nearly all actives have a fitted effect of over 65% in size.
On the % scale 0 is the no-effect control and ±100 the full control effect; potency means the concentration at half of the fitted maximal effect.
Wherever Max response, negative = inhibition is given: series mostly up to about 57 µM.

Max response, negative = inhibition, inactive:
Nc1nnc(SCC(=O)Nc2ccc3nc(SCC(=O)Nc4ccccc4)sc3c2)s1 2.76%
COc1ccc(N)c(C)c1 -0.841%
CCNC(=O)C1(C)CCCN(Cc2noc(-c3ccccc3OC)n2)C1 (stereo not drawn) -4.99%
Clc1ccc(-c2cccc3nccn23)cc1 -1.38%
O=C(NCCOc1ccccc1)N1[C@H]2CC[C@@H]1C=C(c1ccc(F)cc1OCc1ccccc1)C2 -5.72%
O=C(NN=Cc1ccc([N+](=O)[O-])cc1)C1CC1 -0.264%
O=C(CCC1CCCN(C(=O)c2ccc(F)c(F)c2)C1)N1CCN(c2ccccn2)CC1 (stereo not drawn) -12.1%
CC1(C(=O)NS(=O)(=O)c2cccc(OC(F)F)c2)CCN1C(=O)C1CC1 (stereo not drawn) 3.22%
CN(C)CCNC(=O)c1cccc(-c2cnc3c(NC=O)cc(-c4cccc(C(F)(F)F)c4)cn23)c1 -13.6%
COc1cc(C(=O)OCCCN2CCOCC2)cc(OC)c1OC 0.976%
COc1ccc(C(C(=O)Nc2c(C)cccc2C)N2CCN(c3ccc(C)cc3)CC2)cc1 (stereo not drawn) -1.1%
CCOC(=O)c1cc(C)nc(S(C)(=O)=O)c1C#N -3.21%
COc1c(C)cc(C(O)c2ncc(-c3cccc(C(F)(F)F)c3)[nH]2)cc1C (stereo not drawn) -6.75%
CC(C)(C)NC(=O)NC(=O)COC(=O)C1c2ccccc2Oc2ccccc21 -13.1%
CC1CCN(S(=O)(=O)c2ccc(S(=O)(=O)NCc3cccnc3)cc2)CC1 -9.09%
CCOc1cc(C)ccc1OCc1nnc(SCC(=O)Nc2cccc(C(=O)O)c2)n1-c1ccccc1 -7.97%
OCCN1CCN(c2ncnc3c2ncn3[C@H]2CN(Cc3ccco3)C[C@@H](CO)O2)CC1 -11.1%
COc1ccc(CN2C[C@H]3CON(C)[C@H]3C[C@H]2c2ccc(-c3cccc(F)c3)cc2)cc1 5.3%
CN(Cc1ccc(F)cc1)C(=O)COc1ccc2ccccc2c1 -5.68%
Cc1noc(NS(=O)(=O)c2ccc(NC(=O)c3oc4ccc(F)cc4c3C)cc2)c1C -10.8%
O=C(COc1ccc(Cl)cc1[N+](=O)[O-])N1CCCCC1 -4.72%
CCCNC(=O)C1CC(=O)N(c2ccc(OCc3ccccc3)cc2)C1 (stereo not drawn) 3.86%
CCOc1ccc(-c2nc(C)sc2CC(=O)O)cc1 -0.634%
CSc1ccc(CNC(=O)C2(C)CCCN2C)cc1 (stereo not drawn) -4.46%
Cc1ccccc1C1=N/C(=C/c2cccnc2)C(=O)O1 -12.6%
N#Cc1c(C(F)(F)F)cc(-c2ccc(Cl)cc2)nc1SCC(=O)O -8.73%
CC(C)C1CC2=C(C(=O)OC(C)(C)O2)C(c2ccc(F)cc2)O1 (stereo not drawn) 2.13%
CCNCCC(=O)N1c2ccccc2Sc2ccc(NC(=O)OCC)cc21 4.19%
CCOC(=O)C1(C)NC(c2ccco2)C2C(=O)N(c3ccccc3)C(=O)C21 (stereo not drawn) -2.81%
CC(=O)Nc1ccc(S(=O)(=O)Oc2ccc(Br)cc2C(=S)N2CCOCC2)cc1 -17.8%
O=C(CSc1nc2ccccc2o1)N1CCN(c2ccccc2)CC1 -6.93%
CCCC(=O)N1CCC1(C)C(=O)NS(=O)(=O)c1ccc(Cl)cc1 (stereo not drawn) -0.638%
O=S(=O)(c1cccc(C(F)(F)F)c1)N1c2ccccc2-n2cccc2C1c1cccnc1 (stereo not drawn) 4.88%
CCCCc1nc2ccc(F)cc2cc1C -7.86%

Potency, active:
CCOC(=O)c1c(NC(=O)C2CC=CCC2C(=O)O)sc(C)c1CC (stereo not drawn) 26.7 µM
CCOc1c(Br)cc(/C=C2\C(=O)N(CCC#N)N=C2C)cc1OC 1.06 µM
CNS(=O)(=O)c1ccc(NC(=O)C2CC(=O)N(c3ccc(Cl)cc3)C2)cc1 (stereo not drawn) 26.7 µM
Cc1cn(C2C=CC(CO)O2)c(=O)[nH]c1=O (stereo not drawn) 29.9 µM
O=C(Nc1ccccc1Cl)/C(Cl)=C(\Cl)S(=O)c1ccccc1 (stereo not drawn) 1.34 µM
CCN(CC)CCCC(C)n1c2nc(=O)[nH]c(=O)c-2nc2cc(Cl)ccc21 (stereo not drawn) 0.752 µM
Cc1oc2c(F)c(F)c(F)c(F)c2c1S(=O)(=O)Nc1cccc(C(F)(F)F)c1 37.7 µM
NC(=O)C1(C(N)=O)OC1c1ccc(Cl)cc1Cl (stereo not drawn) 16.8 µM
O=C(Oc1ccc(Br)cc1C(=S)N1CCOCC1)c1cccc([N+](=O)[O-])c1 11.9 µM
